According to PubChem BioAssay (NCI):
This is part of a sample that, as a whole, favours compounds with a hit. Of some 79,000 tested, about 15% had one in any assay. Calls of active or inactive are those of the source. Cut-off read from the data, not from the text of the source: active = growth inhibition above about 70%; inactive = the rest.

Assay: NCI Yeast Anticancer Drug Screen. Data for the bub3 strain (AID 167)
Details: S. cerevisiae bub3 mutant strain, at 50.0 µM, hits give high values
Procedure, shortened: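 Steps: expose the mutant yeast strain to compound; grow alongside vehicle-treated cultures; measure growth; express inhibition against the vehicle cultures.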

Row | Structure (SMILES) | growth inhibition
1 | CC1=CC2OC3CC4OC(=O)/C=C/C=C/C(C(C)O)OCC(=O)C(C)CC(=O)OCC2(CC1)C4(C)C31CO1 (stereo not drawn) | 91.8% (active)
2 | Cc1cc(=O)oc2c3c(ccc12)OC(c1ccc(Br)cc1)CC3=O (stereo not drawn) | -3% (inactive)
3 | OCC(O)C(O)C(O)/C=N\Nc1ccccc1 (stereo not drawn) | 51.5% (inactive)
4 | CN(C)Cc1ccc2[nH]c3c(c2c1)CCCC3 | 45% (inactive)
5 | CC(C)CCCC(C)C1CCC2C3CC=C4OC(=O)CCC4(C)C3CCC12C (stereo not drawn) | 86.3% (active)
6 | CC(C(=O)c1ccc2cc(Br)c3ccccc3c2c1)N(C)C (stereo not drawn) | 99.4% (active)
7 | O=[N+]([O-])c1ccccc1SCc1ccccc1 | 30.8% (inactive)
8 | C(=P(c1ccccc1)(c1ccccc1)c1ccccc1)[P+](c1ccccc1)(c1ccccc1)c1ccccc1 | 99% (active)
9 | CCOC(=O)N1CCN(C(=S)N/N=C(\C)c2ncccn2)CC1 | 99.5% (active)
10 | CCC1(C)C(C#N)(C#N)C1(C#N)C#N | 95.4% (active)
11 | Cc1ccccc1C(O)(c1ccccc1C)C1(O)CCN(C)CC1 | 96.2% (active)
12 | Oc1c(C(Nc2ccccn2)c2ccccc2)ccc2cccnc12 (stereo not drawn) | 94.4% (active)
13 | Cc1ccc(C(CN(C)C)C(=O)c2ccccc2)cc1C (stereo not drawn) | 69.4% (inactive)
14 | COC(=O)/C=C(\NC1CC(OC2C[C@](O)(C(C)=O)Cc3c(O)c4c(c(O)c32)C(=O)c2c(OC)cccc2C4=O)OC(C)C1O)C(=O)OC (stereo partly drawn) | 74.2% (active)
15 | CC1(C)C/C(=N/NC(N)=S)C(=NO)/C(=N\NC(N)=S)C1 | 76.8% (active)
16 | Cc1cc2c(c(C(N)=O)c1C)-c1cccc(F)c1C2=O | 16% (inactive)
17 | CN(C)c1ccc(/C=C(\C#N)c2cccc(Cl)c2)cc1 | 13.7% (inactive)
18 | Cc1ccc(S(=O)(=O)NNc2nc(N(C)C)nc(N(C)C)n2)cc1 | 4.4% (inactive)
19 | CC(NNC(=S)NCc1ccccc1)c1cc2ccccc2cn1 (stereo not drawn) | 83.7% (active)
20 | COc1ccc(Cc2c(-c3ccc(C)cc3)n[nH]c(=O)c2C2C(=O)N(c3ccccc3)N=C2c2ccccc2)cc1 (stereo not drawn) | 97.5% (active)

Row | Structure (SMILES) | growth inhibition
21 | CC1(c2ccccc2)OC(=O)C=CC1=O (stereo not drawn) | 99.5% (active)
22 | CC1CCC(C)(C)c2cc([N+](=O)[O-])cc([N+](=O)[O-])c21 (stereo not drawn) | 80.2% (active)
23 | CC1(C)CC(=O)C(/C=N/c2nc(-c3cccc([N+](=O)[O-])c3)cs2)=C(O)C1 | 99.1% (active)
24 | O=[N+]([O-])C(=C1Nc2ccccc2N1)C(Cl)=C(Cl)Cl | -2.55% (inactive)
25 | COc1ccc2c(c1)C1(C)CCCC(C)(C(=O)O)C1C(Br)C2=O (stereo not drawn) | 35.2% (inactive)
26 | COc1cc(NCC(C)(O)CN2CCC(C)CC2C)c2ncccc2c1 (stereo not drawn) | 80.7% (active)
27 | ClC/C=C/c1ccccc1 | 37.1% (inactive)
28 | O=C(c1ccc(O)c(Br)c1)c1cc(Br)ccc1O | 96% (active)
29 | COc1ccc(OP2(Oc3ccc(OC)cc3)=NP(Oc3ccc(OC)cc3)(Oc3ccc(OC)cc3)=NP(Oc3ccc(OC)cc3)(Oc3ccc(OC)cc3)=NP(Oc3ccc(OC)cc3)(Oc3ccc(OC)cc3)=N2)cc1 | 54.5% (inactive)
30 | COc1ccccc1NC(=O)CSC(N)=O | 88.2% (active)
31 | Cc1ccc(N=C(N)Nc2ccc(C)cn2)nc1 | 79.3% (active)
32 | FC(F)(F)c1nc(Cl)nc2nc[nH]c12 | -21.7% (inactive)
33 | O=[N+]([O-])c1ccccc1CC(c1c[nH]c2ccccc12)c1c[nH]c2ccccc12 | 55.8% (inactive)
34 | O=C(O)C1CCCCC1.[Ag] | 90.6% (active)
35 | CC(C)c1ccc(O)c(O)c(=O)c1 | 93.1% (active)
36 | CC(C)(C)c1ccc(Sc2ncnc3ccccc23)cc1 | 92.5% (active)
37 | CC(C)NC(=O)CN1C(=O)NC(C)(c2ccccc2)C1=O (stereo not drawn) | 79.2% (active)
38 | COc1cccc(N2CCN(CC(O)COc3cc4c(c5c3CCCC5)CCCC4)CC2)c1 (stereo not drawn) | 95% (active)
39 | CC(CCN)(CCN)[N+](=O)[O-] | 6.9% (inactive)

Assay: NCI Yeast Anticancer Drug Screen. Data for the mlh1 rad18 strain (AID 175)
Details: S. cerevisiae mlh1 rad18 strain growth inhibition; at 5.0 µM (retest, dose inferred, filed as 0.5); hits give high values
Procedure, shortened: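 Vehicle-treated cultures served as the reference for growth inhibition in a yeast strain carrying DNA damage repair alterations exposed to each compound.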

Row | Structure (SMILES) | growth inhibition
40 | CC1=CC2OC3CC4OC(=O)/C=C/C=C/C(C(C)O)OCC(=O)C(C)CC(=O)OCC2(CC1)C4(C)C31CO1 (stereo not drawn) | 65% (inactive)
41 | Cc1cc(=O)oc2c3c(ccc12)OC(c1ccc(Br)cc1)CC3=O (stereo not drawn) | 22% (inactive)
42 | OCC(O)C(O)C(O)/C=N\Nc1ccccc1 (stereo not drawn) | 16% (inactive)
43 | CN(C)Cc1ccc2[nH]c3c(c2c1)CCCC3 | 28% (inactive)
44 | CC(C)CCCC(C)C1CCC2C3CC=C4OC(=O)CCC4(C)C3CCC12C (stereo not drawn) | -1% (inactive)
45 | CC(C(=O)c1ccc2cc(Br)c3ccccc3c2c1)N(C)C (stereo not drawn) | 5% (inactive)
46 | O=[N+]([O-])c1ccccc1SCc1ccccc1 | 13% (inactive)
47 | C(=P(c1ccccc1)(c1ccccc1)c1ccccc1)[P+](c1ccccc1)(c1ccccc1)c1ccccc1 | 99% (active)
48 | CCOC(=O)N1CCN(C(=S)N/N=C(\C)c2ncccn2)CC1 | -4% (inactive)
49 | CCC1(C)C(C#N)(C#N)C1(C#N)C#N | -46% (inactive)
50 | Cc1ccccc1C(O)(c1ccccc1C)C1(O)CCN(C)CC1 | 13% (inactive)
51 | Oc1c(C(Nc2ccccn2)c2ccccc2)ccc2cccnc12 (stereo not drawn) | 7% (inactive)
52 | Cc1ccc(C(CN(C)C)C(=O)c2ccccc2)cc1C (stereo not drawn) | -6% (inactive)
53 | COC(=O)/C=C(\NC1CC(OC2C[C@](O)(C(C)=O)Cc3c(O)c4c(c(O)c32)C(=O)c2c(OC)cccc2C4=O)OC(C)C1O)C(=O)OC (stereo partly drawn) | -6% (inactive)
54 | CC1(C)C/C(=N/NC(N)=S)C(=NO)/C(=N\NC(N)=S)C1 | 2% (inactive)
55 | Cc1cc2c(c(C(N)=O)c1C)-c1cccc(F)c1C2=O | 1% (inactive)
56 | CN(C)c1ccc(/C=C(\C#N)c2cccc(Cl)c2)cc1 | -3% (inactive)
57 | Cc1ccc(S(=O)(=O)NNc2nc(N(C)C)nc(N(C)C)n2)cc1 | 2% (inactive)
58 | CC(NNC(=S)NCc1ccccc1)c1cc2ccccc2cn1 (stereo not drawn) | 19% (inactive)
59 | COc1ccc(Cc2c(-c3ccc(C)cc3)n[nH]c(=O)c2C2C(=O)N(c3ccccc3)N=C2c2ccccc2)cc1 (stereo not drawn) | 47% (inactive)

Row | Structure (SMILES) | growth inhibition
60 | CC1(c2ccccc2)OC(=O)C=CC1=O (stereo not drawn) | 27% (inactive)
61 | CC1CCC(C)(C)c2cc([N+](=O)[O-])cc([N+](=O)[O-])c21 (stereo not drawn) | -1% (inactive)
62 | CC1(C)CC(=O)C(/C=N/c2nc(-c3cccc([N+](=O)[O-])c3)cs2)=C(O)C1 | 14% (inactive)
63 | O=[N+]([O-])C(=C1Nc2ccccc2N1)C(Cl)=C(Cl)Cl | 15% (inactive)
64 | COc1ccc2c(c1)C1(C)CCCC(C)(C(=O)O)C1C(Br)C2=O (stereo not drawn) | 21% (inactive)
65 | COc1cc(NCC(C)(O)CN2CCC(C)CC2C)c2ncccc2c1 (stereo not drawn) | 0% (inactive)
66 | ClC/C=C/c1ccccc1 | 3% (inactive)
67 | O=C(c1ccc(O)c(Br)c1)c1cc(Br)ccc1O | 78% (active)
68 | COc1ccc(OP2(Oc3ccc(OC)cc3)=NP(Oc3ccc(OC)cc3)(Oc3ccc(OC)cc3)=NP(Oc3ccc(OC)cc3)(Oc3ccc(OC)cc3)=NP(Oc3ccc(OC)cc3)(Oc3ccc(OC)cc3)=N2)cc1 | 17% (inactive)
69 | COc1ccccc1NC(=O)CSC(N)=O | 2% (inactive)
70 | Cc1ccc(N=C(N)Nc2ccc(C)cn2)nc1 | 5% (inactive)
71 | FC(F)(F)c1nc(Cl)nc2nc[nH]c12 | 0% (inactive)
72 | O=[N+]([O-])c1ccccc1CC(c1c[nH]c2ccccc12)c1c[nH]c2ccccc12 | 1% (inactive)
73 | O=C(O)C1CCCCC1.[Ag] | 34% (inactive)
74 | CC(C)c1ccc(O)c(O)c(=O)c1 | 41% (inactive)
75 | CC(C)(C)c1ccc(Sc2ncnc3ccccc23)cc1 | -6% (inactive)
76 | CC(C)NC(=O)CN1C(=O)NC(C)(c2ccccc2)C1=O (stereo not drawn) | 11% (inactive)
77 | COc1cccc(N2CCN(CC(O)COc3cc4c(c5c3CCCC5)CCCC4)CC2)c1 (stereo not drawn) | 12% (inactive)
78 | CC(CCN)(CCN)[N+](=O)[O-] | 4% (inactive)
